Bioassay records from PubChem BioAssay.
aDG glyco act: activators of alpha-DG glycosylation, primary screen, uHTS, Pro5-aDG cells, AlphaScreen; AID 624168, 2012; alpha-DG glycosylation AlphaScreen (IIH6); 0% Pro5, 100% B10-LARGE cell signal; hit rate 0.22% among 360,000; activation, % at 10 µM;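 active means activation of at least 8% versus controls, or a plate z-score of at least 8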;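 further: Pro5 are CHO cells carrying HIG-tagged alpha-DG that lacks glycosylation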
ARNT-TACC3 inh: disruptors of ARNT/TACC3 protein interaction, primary screen, biochemical, AlphaScreen, single concentration. AID 623870, 2012. AlphaScreen His-ARNT PAS-B/GST-TACC3 binding, luminescence; TACC3 fragment carries E629A point mutation. hit rate 0.66% among 390,000. inhibition, % at 9.99 µM;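 active means mean inhibition of replicates at least 50% and at least half of replicates each reaching 50%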;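 further: 0% = complete ARNT plus TACC3 wells and 100% = ARNT alone without TACC3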
Vif inh: HIV Vif self-association inhibitors, primary screen, imaging, HEK293T, single point | hit rate 0.35% among 340,000 | HEK293T cells, Vif self-association by quenched fluorescence, 24 h | AID 602346, 2012 | inhibition, % at 7.49 µM; in the data active means inhibition above about 50%, passing the limit was not always enough
N-glyco inh: increase of ERlucT glycosylation luciferase signal, primary screen, N-linked glycosylation inhibitor project, D54 ERlucT cells, luminescence, set 2; AID 588692, 2011; reporter increase, % at 12.5 µM; hit rate 0.23% among 360,000; D54 ERlucT glycosylation luciferase reporter, 24 h; percent of 100 nM tunicamycin response;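 active means mean luciferase reporter signal, scaled so untreated is 0 and the glycosylation-blocking control 100, at or above a set limit in every replicate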;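 further: luciferase carries N-glycosylation sites so blocking glycosylation raises the light; 0% = median of neutral control wells and 100% = median of 100 nM tunicamycin wells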
Cardio protect: cardioprotection against H2O2-induced cell death, primary screen, uHTS, H9c2 cells, ATPLite luminescence; protection from H2O2 cell death, % at 20 µM; hit rate 0.63% among 360,000; AID 588492, 2011; H9c2 cardiomyocytes, H2O2 injury protection, 2 h;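 active means compounds giving at least 50% protection of heart cells from peroxide-induced death in the single-dose screen, raw or plate-pattern-corrected value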;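 further: 0% = DMSO wells with peroxide and 100% = DMSO wells without peroxide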
Active calls of the source: *; . = no result given. Compounds with a hit are over-represented: about 1.7% of the library has one in this group of screens.

SMILES	aDG glyco act	ARNT-TACC3 inh	Vif inh	N-glyco inh	Cardio protect
FC(F)(F)c1cnc(-c2cnc3c(-c4ccc(Cl)cc4)cnn3c2)c(Cl)c1	0	-1	-2	1	-14
CCC(=O)NC(=S)NNC(=O)c1ccc(O)cc1	0	75*	33	2	4
COc1cccc(N2CCN(S(=O)(=O)c3cc4c(cc3C)N(C)CCO4)CC2)c1	0	5	76*	1	-2
Cc1ccc(NC2=C(N3CCCCC3)C(=O)c3ccccc3C2=O)cc1	1	20	-1	2	-23
CCOC(=O)N1CCN(C(=O)CSc2nc3ccccc3c(=O)n2-c2ccccc2)CC1	0	-2	-22	-3	52*
O=C(CNC(=O)c1nc[nH]c1C(=O)N1CCc2ccccc2C1)OCc1ccccc1	0	11	-5	-1	105*
Clc1cccc(Cl)c1CNCCCSc1ncccn1	0	-4	0	-1	3
Cc1cccc2nc(C(=O)Nc3cc(Cl)ccc3-n3cncn3)cn12	0	21	75*	0	27
COc1ccc(C(=O)Oc2c(CN3CCOCC3)cc(Cl)c3cccnc23)cc1	1	65*	2	0	2
CCOC(=O)c1[nH]c2cc(OC)c(OC)cc2c1NC(=O)C(C)N1CCN(Cc2ccccc2)CC1 (stereo not given)	0	19	-21	3	56*
NS(=O)(=O)c1ccc(NC(=O)CCC(=O)N2CCOCC2)cc1	0	-5	58*	1	-6
COc1ccccc1S(=O)(=O)N[C@@H]1CC[C@H](CC(=O)NCc2cccc(F)c2)O[C@H]1CO	.	1	.	.	.
CCOC(=O)Cc1nnc(NC(=O)c2ccccc2OCC)s1	0	-8	9	0	8
COCC#Cc1cnc2c(c1)C(=O)N([C@H](C)CO)C[C@@H](C)[C@@H](CN(C)C(=O)Nc1ccccc1OC)O2	.	-8	.	.	.
COc1ccc(-c2c(-c3ccc4c(c3)OCO4)noc2C)cn1	0	-2	-4	2	-6
Oc1ccccc1C=NCCN=Cc1ccccc1O	0	4	-5	1	-5
O=C(Nc1ccccc1F)N1C[C@@H]2[C@H](c3ccccc31)[C@H](CO)N2C(=O)Nc1ccccc1	.	-5	.	.	.
O=C(N/N=C/c1sc2ccccc2c1O)c1ccccc1	1	61*	13	-15	29
CC(C)NC(=O)Nc1ccc2c(c1)CC(=O)N([C@H](C)CO)C[C@@H](C)[C@H](CN(C)C(=O)Nc1ccc3c(c1)OCO3)O2	.	10	.	.	.
C[C@@H]1CN([C@H](C)CO)C(=O)CCCn2cc(nn2)CO[C@H]1CN(C)Cc1ccc(-c2ccccc2)cc1	.	1	.	.	.
CCOC(=O)c1nc(N2CCN(C(=O)OCC)CC2)c2c3c(sc2n1)CCCC3	0	0	-15	1	62*
COc1ccc(CNC(=O)c2cccc3c(-c4cccc(C(N)=O)c4)coc23)cc1OC	1	.	-42	60*	-8
COc1ccc(CC2NCCC3=CC(=O)CCC32)cc1O (stereo not given)	0	5	146*	2	1
CCOC(=O)c1ccc(NC(=S)N2CCC(C(N)=O)CC2)cc1	0	-17	-4	-1	6
Cc1ccc(S(=O)(=O)Nc2ccc3c(c2)C(=O)N([C@H](C)CO)C[C@H](C)[C@H](CN(C)Cc2ccc(C(=O)O)cc2)O3)cc1	.	-5	.	.	.
SMILES	aDG glyco act	ARNT-TACC3 inh	Vif inh	N-glyco inh	Cardio protect
COc1ccc(CCn2c(=N)c(C(=O)NCc3ccco3)cc3c(=O)n4ccccc4nc32)cc1OC	0	27*	0	20	29
C/C=C/c1cnc2c(c1)C(=O)N([C@H](C)CO)C[C@@H](C)[C@@H](CN(C)C(=O)CN1CCOCC1)O2	.	22	.	.	.
COc1ccccc1CN(C)C(=O)c1cc(-c2cc(OC)c(OC)c(OC)c2)nc2ccccc12	0	-2	5	-9	50*
CSc1n[nH]c(NC2=CC(=O)CCC2)n1	0	-2	59*	3	1
COc1cc2[nH]c(=S)nc(NCCC(C)C)c2cc1OC	0	64*	-12	1	-2
Cc1cc2ccccc2n1CCNC(=O)C1CCCC1	0	3	-7	0	16
CCOC(=O)Cc1n[nH]c(=O)c2ccccc12	0	-2	6	3	69*
CN1C(=O)c2cc(NS(=O)(=O)c3ccccc3F)ccc2OC[C@@H]2O[C@H](CC(=O)NC3Cc4ccccc4C3)CC[C@H]21	.	-3	.	.	.
Cc1nc2ccccn2c1C(=O)NN=C1CCCC1	0	20*	-1	3	-1
O=C(N/N=C/c1ccccc1)c1cccc2ccccc12	0	-3	-1	3	-5
CC(OC(=O)Cc1n[nH]c(=O)c2ccccc12)C(=O)Nc1ccc(Cl)cn1 (stereo not given)	2	19	-10	3	58*
O=C(N/N=C/c1ccccn1)c1cccc(NC(=O)c2ccccc2Cl)c1	0	63*	-12	2	19
CCCC#Cc1ccc([C@@H]2[C@H]3CN(S(=O)(=O)c4ccccc4C)CCCCN3[C@H]2CO)cc1	.	-2	.	.	.
Cc1ccc(C(=O)Nc2nnc(S(=O)(=O)N3CCOCC3)s2)cc1	0	-5	6	-1	-4
COc1ccc(OC)c(/C=N/NC(=O)CCc2ccc(O)c(O)c2)c1	0	0	-2	1	51*
CC(C)NC(=O)Nc1ccc2c(c1)C(=O)N(C)[C@@H]1CC[C@@H](CC(=O)NCc3ccc(F)cc3)O[C@H]1CO2	.	-1	.	.	.
COc1ccc(C(=O)NC(=S)NNC(=O)c2cnccn2)cc1	0	59*	7	-11	32
